GRIN3A LBD mod: modulators (binders) of human NR3A ligand-binding domain; NR3A LBD differential scanning fluorimetry, Tm shift; 0% = protein alone, 100% = glycine-bound protein; Tm shift relative to glycine control, % at 25 µM; 340,000 compounds, 2.5% hits;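 active = melting temperature shift of at least 10% of the positive control shift, at one fixed dose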
Beta apoptosis: beta cell apoptosis inhibition; protection from apoptosis, % (concentration not given with the values); AID 435005; 300,000 compounds, 0.8% hits; INS-1E cytokine-induced death, ATP luminescence, 48 h; percent of positive-control rescue, neutral wells zero;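 active = Every replicate reaches about 75%, or at least half do and their mean reaches it too, limit read from the data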;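 note: higher means more ATP so stronger rescue from cytokine killing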
MPTP inh: blocks calcium-induced mitochondrial swelling. isolated mouse mitochondria, Ca2+ swelling absorbance, 30 min. inhibition, % at 10 µM. 360,000 compounds, 1.4% hits;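 active = inhibition of 50% or more, scaled per plate between neutral and stimulator controls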
CSC inhib: cancer stem cell inhibition; 300,000 compounds, 1.1% hits; cancer stem cell-like cells viability, luminescence; inhibition, % at 7.5 µM; in the data active = inhibition above about 75%; tested in HMLE shEcad cells
Mdm2-MdmX inh: disrupts the human Mdm2-MdmX interaction. SaOS-2 split-luciferase Mdm2/MdmX complementation, luminescence. inhibition, % at 8 µM. 330,000 compounds, 3% hits;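 active = inhibition of at least 50% at 8 µM in the primary screen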
Target sequence (O15151 whole entry, looked up): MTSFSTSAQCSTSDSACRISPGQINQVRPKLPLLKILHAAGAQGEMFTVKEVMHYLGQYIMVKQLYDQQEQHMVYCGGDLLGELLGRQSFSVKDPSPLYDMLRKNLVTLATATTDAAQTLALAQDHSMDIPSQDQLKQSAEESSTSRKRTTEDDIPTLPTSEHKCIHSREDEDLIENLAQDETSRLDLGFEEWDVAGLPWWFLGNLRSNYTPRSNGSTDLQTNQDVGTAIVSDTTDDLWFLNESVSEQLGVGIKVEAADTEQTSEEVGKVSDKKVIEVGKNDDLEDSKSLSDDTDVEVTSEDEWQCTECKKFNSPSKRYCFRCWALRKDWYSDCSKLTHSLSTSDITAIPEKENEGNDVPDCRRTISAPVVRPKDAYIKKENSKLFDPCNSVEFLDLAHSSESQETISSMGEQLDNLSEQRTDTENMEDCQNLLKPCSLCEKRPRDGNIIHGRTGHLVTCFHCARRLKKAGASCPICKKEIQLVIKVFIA
Target sequence (Q00987 whole entry, looked up): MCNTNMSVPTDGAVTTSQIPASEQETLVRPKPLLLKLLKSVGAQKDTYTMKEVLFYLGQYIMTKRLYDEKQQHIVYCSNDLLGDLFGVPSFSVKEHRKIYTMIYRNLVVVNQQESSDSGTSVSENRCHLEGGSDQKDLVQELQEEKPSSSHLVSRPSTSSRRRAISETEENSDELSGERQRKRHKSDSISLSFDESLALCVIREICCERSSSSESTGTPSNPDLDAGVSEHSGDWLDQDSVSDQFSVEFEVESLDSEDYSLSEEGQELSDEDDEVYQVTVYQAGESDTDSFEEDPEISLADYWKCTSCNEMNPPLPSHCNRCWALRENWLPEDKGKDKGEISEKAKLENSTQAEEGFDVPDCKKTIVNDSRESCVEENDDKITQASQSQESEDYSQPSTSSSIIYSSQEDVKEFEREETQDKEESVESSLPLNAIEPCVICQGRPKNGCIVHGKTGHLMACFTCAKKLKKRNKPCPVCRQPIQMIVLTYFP
Gli-Sufu block: Gli-Sufu pathway antagonism; Sufu-KO-LIGHT fibroblasts, Gli luciferase reporter luminescence; 340,000 compounds, 0.74% hits; inhibition, % at 5 µM;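 active = inhibition above about 55%, limit read from the data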
Gli antag conf: Gli-SUFU antagonism confirmation, single concentration. shares compounds with Gli-Sufu block. inhibition, % at 5 µM. 2,500 compounds, 40% hits. AID 602428. Sufu-KO-LIGHT cells, Gli luciferase reporter, luminescence;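 active = mean inhibition at 5 µM reaching about 45%, limit read from the data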
Gli cytotox: counter-screen for Gli-SUFU antagonists: cytotoxicity. cytotoxicity, % at 5 µM. Sufu-KO-LIGHT cells cytotoxicity, ATP luminescence. shares compounds with Gli-Sufu block. AID 651994. 2,500 compounds, 32% hits;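 active = mean cytotoxicity at 5 µM above about 25%, limit read from the data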;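 note: cells exposed to compound overnight for roughly 16 to 18 hours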
Wnt3a cs: counter-screen for Gli-SUFU antagonists: Wnt3a reporter inhibition | shares compounds with Gli-Sufu block | Wnt-LIGHT cells, Wnt3a-driven luciferase reporter, luminescence | inhibition, % at 6.25 µM | 2,500 compounds, 20% hits;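 active = mean inhibition above about 25%, limit read from the data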
Of the large screens only hits and unclear results are named; the others gave an inactive call (follow-up assays come after a bar, where shown). Hits are enriched below; roughly 6.6% of the tested compounds scored in any of these assays.

NC(=O)c1ncn([C@@H]2O[C@H](CNCc3ccc(OCC(=O)Nc4ccccn4)cc3)[C@@H](O)[C@H]2O)n1	none (no result: Beta apoptosis, CSC inhib, Mdm2-MdmX inh)
CCOC(=O)C(=CNc1cc(Cl)c(-c2ccco2)c(Cl)c1)C(=O)OCC	Gli-Sufu block 60.0 | Gli antag conf inactive | Gli cytotox inactive | Wnt3a cs inactive
COc1ccc(N2CCN(S(=O)(=O)CCNC(=O)c3cc(=O)c4ccccc4o3)CC2)cc1	none
CCc1noc(C)c1C(=O)OC(C)C(=O)Nc1ccc(Cl)cn1 (centres undefined)	none (no result: CSC inhib)
CCOc1ccc(S(=O)(=O)N(C)c2ccc(OCC(=O)NCc3ccco3)cc2)cc1	Gli-Sufu block 95.1 | Gli antag conf inactive | Gli cytotox inactive | Wnt3a cs inactive
Cc1cccc(C)c1NC(=O)C(c1ccccc1OC(F)(F)F)N1CCN(C/C=C/c2ccccc2)CC1 (centres undefined)	none (no result: GRIN3A LBD mod, Beta apoptosis, CSC inhib, Mdm2-MdmX inh, Gli-Sufu block)
O=S1(=O)CCOCCCN1Cc1cccc(C(F)(F)F)c1	none
C=CCNC(=O)N1CCc2[nH]c3ccc(F)cc3c2C1	none (no result: Beta apoptosis)
Cc1ccc(C(=O)N[C@@H](C)CN2C3=NC[C@H](C)N3C[C@H]2Cc2ccc(O)cc2)cc1Br	none (no result: GRIN3A LBD mod, Beta apoptosis, MPTP inh, CSC inhib, Gli-Sufu block)
O=P(Nc1ccccc1)(Nc1ccccc1)c1ccccc1	none (no result: Beta apoptosis, CSC inhib, Mdm2-MdmX inh)
O=C(Cc1ccc(Cl)cc1Cl)Nc1ccncc1	none | Gli antag conf inactive | Gli cytotox inactive | Wnt3a cs inactive
COc1cccc(NC(=O)CN(C)CC(=O)Nc2ccc3c(c2)OCO3)c1	none
COc1ccc(CCNC(=O)CCNC(=O)c2ccco2)cc1	Gli-Sufu block 71.7 | Gli antag conf inactive | Gli cytotox 28.1 | Wnt3a cs inactive
COc1ccc2cc(C(=O)N3CCN(c4ccccc4OC)CC3)[nH]c2c1	Gli-Sufu block 57 | Gli antag conf inactive | Gli cytotox inactive | Wnt3a cs inactive
CCc1ccc(C(=O)C(C)OC(=O)Cn2[nH]c(=O)c3ccccc3c2=O)cc1 (centres undefined)	none
Cc1ccc2oc(=O)c3cnn(CC(=O)NC4CCCCC4C)c3c2c1 (centres undefined)	Gli-Sufu block 99.3 (no result: Beta apoptosis) | Gli antag conf inactive | Gli cytotox inactive | Wnt3a cs inactive
CC1Cc2cc(S(=O)(=O)N3CCC(C(=O)N4CCN(c5ccccc5F)CC4)CC3)ccc2N1C(=O)C1CC1 (centres undefined)	Beta apoptosis 75 | Gli antag conf 62 | Gli cytotox inactive | Wnt3a cs inactive
Cc1ccc2c(Cl)c(C)c(N3CCOCC3)nc2n1	none (no result: Beta apoptosis, CSC inhib, Mdm2-MdmX inh)
COc1ccccc1N1CCN(C(=O)c2cc3sccc3n2C)CC1	Gli-Sufu block 92 | Gli antag conf inactive | Gli cytotox inactive | Wnt3a cs inactive
N/C(COc1cccc(Cl)c1)=N\NS(=O)(=O)c1ccccc1	none
O=C(Nc1nc2c(s1)C(=O)CCC2)c1ccccc1	Gli-Sufu block 70 | Gli antag conf inactive | Gli cytotox 29 | Wnt3a cs inactive
Cc1ccc(S(=O)(=O)N2CCCCC2)cc1NC(=O)c1c(-c2ccccc2)noc1C	none (no result: CSC inhib)
Nc1nc(N2CCN(C(c3ccccc3)c3ccccc3)CC2)n[nH]1	Gli-Sufu block 66 (no result: Beta apoptosis) | Gli antag conf inactive | Gli cytotox inactive | Wnt3a cs inactive
O=c1c2ccccc2cnn1Cc1nnc(-c2cccs2)o1	none
CSCCC(NC(=O)c1ccccc1)C(=O)Nc1ccc(C)cc1 (centres undefined)	none
CCc1ccc(-n2cc(-c3ccc(F)cc3)[n+]3c2SCCC3)cc1	Beta apoptosis 110, Gli-Sufu block 86 | Gli antag conf 90 | Gli cytotox 45 | Wnt3a cs 33
Cc1ccc(NC(=O)CNc2cccc(S(=O)(=O)N3CCOCC3)c2)cc1F	none (no result: Beta apoptosis)
O=C(CNC(=O)N1CC(=O)Nc2ccccc21)Nc1cc(Cl)ccc1Cl	none
CCCSc1nc2sc3c(c2c(=O)[nH]1)CCN(Cc1ccccc1)C3	none
Cc1nc(C)n(C(C)CNC(=O)c2ccco2)n1 (centres undefined)	none
CCOc1ccc(CNC(=O)CCS(=O)(=O)c2ccc3c(c2)NC(=O)CO3)cc1OC	none
Cc1ccccc1C(=O)N1CCC(C(=O)NC2CCCC2)CC1	none
CCCCOc1ccccc1NC(=O)c1scc2c1OCCO2	Gli-Sufu block 56 (no result: Beta apoptosis, CSC inhib, Mdm2-MdmX inh) | Gli antag conf inactive | Gli cytotox inactive | Wnt3a cs inactive
C(=N\Nc1nc2ccccc2[nH]1)/c1ccc2c(c1)OCCO2	none (no result: Beta apoptosis)
CC(=O)c1c(C)[nH]c(C(=O)NNC(=O)COc2cc(C)cc(C)c2)c1C	none (no result: Beta apoptosis, CSC inhib)
CC(C)C(=O)NC(c1ccc(N(C)C)cc1)c1c(O)ccc2ccccc12 (centres undefined)	none
O=C(O)c1ccc(N2C(=O)C3C4c5ccccc5C(Br)(c5ccccc54)C3C2=O)cc1 (centres undefined)	Gli-Sufu block 66 | Gli antag conf inactive | Gli cytotox inactive | Wnt3a cs inactive
Nn1c(CSc2nc3ccccc3o2)nnc1CSc1nc2ccccc2o1	Gli-Sufu block 94.3 | Gli antag conf inactive | Gli cytotox inactive | Wnt3a cs inactive
COc1ccc(CNC(=O)COc2ccc(S(=O)(=O)NC(C)C)cc2)cc1	none
CC(=O)OCc1cc(-c2nc3ccccc3[nH]c2=O)nn1-c1ccc(Cl)cc1	none | Gli antag conf inactive | Gli cytotox inactive | Wnt3a cs inactive
COc1cccc(CC2(CO)CCCN(Cc3cn[nH]c3-c3ccccc3)C2)c1 (centres undefined)	none (no result: CSC inhib)
Cc1cc(NC(=O)COc2ccccc2C)ccc1NC(=O)c1cccs1	none | Gli antag conf inactive | Gli cytotox inactive | Wnt3a cs inactive
COc1ccc(CN(C)C(=O)c2cccc(NS(=O)(=O)c3ccccc3)c2)c(OC)c1	none
CCC(NC(=O)CCl)c1ccc(C)cc1 (centres undefined)	none
CCC(=O)NC1CCN(C(=S)NC)CC1	Gli-Sufu block 57 (no result: CSC inhib) | Gli antag conf inactive | Gli cytotox inactive | Wnt3a cs inactive
CC1=Nc2cccc3cccc(c23)N1C	Gli-Sufu block 70.5 | Gli antag conf 89.2 | Gli cytotox inactive | Wnt3a cs inactive
O=C(Nc1ccc(S(=O)(=O)N2CCCC2)cc1)c1ccc(CN2CCc3ccccc3C2)cc1	none (no result: CSC inhib)
COc1ccc(NC(=O)c2cccc(N3C(=O)C4C5C=CC(C6CC56)C4C3=O)c2)c(OC)c1 (centres undefined)	Gli-Sufu block 56 | Gli antag conf inactive | Gli cytotox inactive | Wnt3a cs inactive
Cc1cc(C)c(S(=O)(=O)N2CCN(C(=O)c3c(C)nn(-c4ccccc4)c3Cl)CC2)c(C)c1	Gli-Sufu block 98 (no result: Beta apoptosis, CSC inhib, Mdm2-MdmX inh) | Gli antag conf inactive | Gli cytotox inactive | Wnt3a cs inactive

Bioassay records deposited in PubChem by several laboratories.
